Shn3 inh set2 = reduction of Shn3 3'UTR firefly luciferase signal, primary screen, Schnurri-3 inhibitor project, cell-based, Clone20 osteoblasts, set 2 | Clone20 osteoblast Shn3 3'UTR firefly luciferase, 24 h | inhibition, % at 12.5 µM | 0.52% of 360,000 active | AID 588674, 2011;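 active = mean inhibition of at least 75% with every replicate also reaching 75%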;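 note: 0% = median of neutral control wells and 100% = pilot-screen positive control compound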
Gli-Sufu antag = Gli-Sufu pathway antagonists, primary screen, luciferase luminescence, Sufu-KO-LIGHT cells, uHTS; AID 588413, 2011; Sufu-KO-LIGHT fibroblasts, Gli luciferase reporter luminescence; inhibition, % at 5 µM; 0.74% of 340,000 active;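 active = inhibition above about 55%, limit read from the data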;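 note: 0% = DMSO-treated cells and 100% = wells with medium but no cells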
Mdm2 MdmX PPI = inhibitors of human Mdm2-MdmX association, primary screen, cell-based, luminescence, split luciferase, SaOS-2, uHTS | inhibition, % at 8 µM | Protein Mdm4 (Homo sapiens) + E3 ubiquitin-protein ligase Mdm2 (Homo sapiens), … | 3% of 330,000 active | SaOS-2 split-luciferase Mdm2/MdmX complementation;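 active = inhibition of at least 50% at 8 µM in the primary screen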
Target sequence (O15151 whole entry, looked up): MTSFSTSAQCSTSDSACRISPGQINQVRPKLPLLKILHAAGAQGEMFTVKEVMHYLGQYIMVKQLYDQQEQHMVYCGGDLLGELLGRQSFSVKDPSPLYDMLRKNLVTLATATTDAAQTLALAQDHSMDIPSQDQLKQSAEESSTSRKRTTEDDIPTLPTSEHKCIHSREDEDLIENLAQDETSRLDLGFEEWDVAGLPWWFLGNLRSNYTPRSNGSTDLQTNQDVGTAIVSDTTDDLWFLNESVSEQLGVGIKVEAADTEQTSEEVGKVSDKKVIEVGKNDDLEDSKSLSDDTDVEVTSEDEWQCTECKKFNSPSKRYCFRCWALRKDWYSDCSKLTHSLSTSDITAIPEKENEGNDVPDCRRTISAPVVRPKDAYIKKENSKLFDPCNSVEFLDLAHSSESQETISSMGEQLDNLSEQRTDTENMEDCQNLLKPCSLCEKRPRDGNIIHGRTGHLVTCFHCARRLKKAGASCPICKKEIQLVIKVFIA
Target sequence (Q00987 whole entry, looked up): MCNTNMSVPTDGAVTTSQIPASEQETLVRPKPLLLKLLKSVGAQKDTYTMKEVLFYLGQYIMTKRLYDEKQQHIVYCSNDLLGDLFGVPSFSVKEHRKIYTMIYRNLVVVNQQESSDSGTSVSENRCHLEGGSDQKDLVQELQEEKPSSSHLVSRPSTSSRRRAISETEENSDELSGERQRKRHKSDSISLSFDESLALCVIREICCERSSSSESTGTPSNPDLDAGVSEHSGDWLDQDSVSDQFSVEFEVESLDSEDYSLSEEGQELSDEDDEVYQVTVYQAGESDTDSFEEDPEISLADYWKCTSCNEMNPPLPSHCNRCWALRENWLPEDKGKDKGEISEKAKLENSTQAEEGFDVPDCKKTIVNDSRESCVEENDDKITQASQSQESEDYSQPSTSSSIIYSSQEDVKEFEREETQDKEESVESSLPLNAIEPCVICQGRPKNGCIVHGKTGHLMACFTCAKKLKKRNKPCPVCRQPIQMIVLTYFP
Jurkat NFkB inh = inhibitors of induced NF-kB luciferase reporter, primary screen, TCR NF-kB activation inhibitor project, cell-based, luminescence, uHTS | Jurkat, PMA/ionomycin-induced NF-kB luciferase reporter | inhibition, % at 4 µM | 0.53% of 330,000 active | AID 435003, 2010; in the data active = inhibition above about 50%
697 NFkB inh = inhibitors of PMA/ionomycin-induced NF-kB reporter, 697 cells, primary screen, B-cell NF-kB inhibitor project, cell-based, luminescence, uHTS; 697 B-cell NF-kB luciferase reporter, 16 h; inhibition, % at 4 µM; 0.33% of 330,000 active; AID 435022, 2010; in the data active = inhibition above about 35%
Gli-Sufu confirm = Gli-SUFU pathway antagonists, confirmation, single concentration, luciferase luminescence, Sufu-KO-LIGHT cells; inhibition, % at 5 µM; shares compounds with Gli-Sufu antag; AID 602428, 2012; Gli luciferase reporter; 40% of 2,500 active;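 active = mean inhibition at 5 µM reaching about 45%, limit read from the data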;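 note: plate controls were DMSO-treated cells for no effect and wells lacking cells for full effect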
Gli cytotox = cytotoxicity in Sufu-KO-LIGHT cells, confirmation, cytotoxicity control for Gli-SUFU antagonist project, cell-based, ATP luminescence, single concentration | shares compounds with Gli-Sufu antag | cytotoxicity, % at 5 µM | 32% of 2,500 active | AID 651994, 2013;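 active = mean cytotoxicity at 5 µM above about 25%, limit read from the data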;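 note: cells exposed to compound overnight for roughly 16 to 18 hours; plate controls were DMSO wells with cells for no effect and medium without cells for full effect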
Wnt3a cs = Wnt3a reporter signal inhibition, confirmation, counter-screen for Gli-SUFU antagonist project, Wnt-LIGHT cells, luminescence, single concentration; inhibition, % at 6.25 µM; Wnt3a-driven luciferase reporter; shares compounds with Gli-Sufu antag; 20% of 2,500 active; AID 651995, 2013;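 active = mean inhibition above about 25%, limit read from the data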
The depositor's hits bear a star; u = inconclusive; x = not tested or not shown; ! = a repeat was not active. Compounds with a hit are over-represented: about 3.8% of the library has one in this group of screens.

SMILES	Shn3 inh set2	Gli-Sufu antag	Mdm2 MdmX PPI	Jurkat NFkB inh	697 NFkB inh	Gli-Sufu confirm	Gli cytotox	Wnt3a cs
CCOC(=O)C1=C(CC)Nc2ccccc2N=C1NC(=O)c1cc(S(=O)(=O)N2CCOCC2)ccc1C	5.5	-7.3	2.4	-2.7	-13.1	x	x	x
Cn1c(CCN2CCN(c3ccccn3)CC2)nc2cc(NC(=O)COc3ccc(Cl)cc3)ccc21	59.1	61.1*	47.9	27.0	-25.2	31.5	-10.1	29.0*
CCCCCN1CC(=O)N2C(C)c3[nH]c4ccccc4c3C[C@H]2C1=O (stereo not given in full)	9.5	4.9	16.5	-26.8	-5.0	x	x	x
COC(=O)C(CC(=O)c1ccc(Br)cc1)n1nc(C)cc1C (stereo not given)	3.1	-1.1	1.8	-12.8	-18.5	x	x	x
O=C(c1ccc(OC2CCN(Cc3ccc(F)cc3)CC2)cc1)N1CCCC1	16.5	55.4*	16.6	3.5	-4.0	16.1	7.5	10.9
CCc1c(C)nc2cc(-c3cccc(Br)c3)[nH]n2c1=O	-47.5	-69.3	-83.4	-77.3	-149.8	x	x	x
c1ccc(-c2nnc(N3CCN(c4ccccn4)CC3)c3ccccc23)cc1	35.6	60.7*	30.7	-1.9	4.9	34.3	1.1	-11.8
CCOC(=O)N1C(=O)NC(=O)C1c1ccc(OC)cc1 (stereo not given)	-6.3	-9.2	x	x	x	x	x	x
C=CCn1c(O)c(N=NC(=S)Nc2ccccc2C)c2cc(S(=O)(=O)N3CCOCC3)ccc21	42.7	52.1	39.4	15.0	11.6	48.1*	32.0*	-48.9
C=CCn1c(SCc2c(C)noc2C)nc2sc3c(c2c1=O)CCCCC3	28.1	3.8	39.1	6.7	-63.6	x	x	x
O=C(NCc1ccc(F)cc1)C(=O)NCC1OCCCN1S(=O)(=O)c1cccs1 (stereo not given)	13.6	98.6*	17.3	3.7	15.7	4.2	0.8	-2.0
COc1ccc(NC(=O)c2ccc(CNc3c(NC4CCCCC4)c(=O)c3=O)cc2)cc1OC	-17.5	59.3*!	1.4	4.6	15.0	10.0	-6.0	-3.6
COc1cc2c(c(OC)c1OC)-c1ccc(SC)c(=O)cc1C(NC(=O)c1ccccc1)CC2 (stereo not given)	7.3	63.2*	x	x	x	66.2*	50.9*	45.5*
O=C(CSCc1ccc(Cl)cc1)N/N=C/c1ccccc1	18.4	50.5	7.4	6.2	-22.4	7.6	15.2	-2.7
CC(C)(C)OC(=O)N1CCC(c2cc(-c3cccs3)n[nH]2)CC1	6.3	57.1*	-3.9	0.3	-12.9	42.4	8.9	-66.4
Cc1ccc(S(=O)(=O)N(C)C)cc1NC(=S)NC12CC3CC(CC(C3)C1)C2	13.6	10.0	x	x	x	x	x	x
Cc1cc(N2CCCC2=O)cc(C)c1S(=O)(=O)NCCOc1ccc(C(C)(C)C)cc1	u	74.8*	21.0	5.9	-43.0	71.8*	43.6*	-1.9
CCOC(=O)c1c(C)[nH]c(C)c1C(=O)COC(=O)/C=C/c1cccc(F)c1	-11.5	-3.9	x	x	x	x	x	x
CCn1c2c(c3cc(OCC(C)C)ccc31)CCCC2=O	24.1	-0.3	16.4	8.1	27.5	x	x	x
Cc1ccc(CNC(=O)Cn2cnc3c(NC(=O)OCc4ccccc4)ncnc32)o1	-15.9	-24.0	-12.3	-9.7	0.9	x	x	x
COC(=O)C(C)Sc1nc2c(cnn2-c2ccc(Cl)cc2)c(=O)[nH]1 (stereo not given)	-9.5	60.1*	10.2	-8.2	-5.1	16.1	7.1	1.1
COc1cccc([C@@H]2Oc3ccc(Br)cc3C(=O)[C@H]2OC(=O)NC2CCCC2)c1	x	-1.7	5.5	9.7	-11.0	x	x	x
Cn1cc(CNCc2ccc(OC(F)(F)F)cc2)c(-c2ccc3c(c2)OCCO3)n1	x	60.1*	29.0	39.0	-59.6	62.5*	35.8*	26.4*
CCOCCCNC(=S)N1C2CCC1CC(NC(=O)Nc1ccc(C(=O)OCC)cc1)C2 (stereo not given)	-7.3	69.6*	22.1	-5.9	-10.2	9.2	30.5*	-12.3
COc1ccc(C2=NN(C(=O)CSc3nc(=O)n4cc(C)ccc4n3)C(c3ccc(C)cc3)C2)cc1 (stereo not given)	15.8	4.0	37.3	13.0	-43.2	x	x	x
SMILES	Shn3 inh set2	Gli-Sufu antag	Mdm2 MdmX PPI	Jurkat NFkB inh	697 NFkB inh	Gli-Sufu confirm	Gli cytotox	Wnt3a cs
COc1ccc(-n2c(-c3ccc(Br)cc3)c[n+]3c2CCC3)cc1	69.7	80.4*	-1.2	23.1	6.8	80.4*	37.8*	9.5
CCC(C)[C@H](NC(=O)c1cn(CC)c2cc3c(cc2c1=O)OCO3)C(=O)NCCCn1ccnc1 (stereo not given in full)	15.7	53.1	-7.5	0.8	-8.3	4.7	-9.4	18.1
CCN1C(=O)/C(=C2/Sc3ccc(OC)cc3N2C)SC1=Nc1ccc(OC)cc1	-15.8	5.0	-0.7	-9.0	-19.5	x	x	x
COC(=O)CCN1CCC2CC1c1cc(N3CCCCC3)ccc12 (stereo not given)	-12.1	x	x	x	x	x	x	x
O=C(CNc1cccc([N+](=O)[O-])c1)N/N=C/c1ccc([N+](=O)[O-])o1	17.5	1.1	3.2	24.9	-2.4	x	x	x
Cc1cccc(NC(=O)CN2CCN(C(=O)CN3C(=O)NC4(CC(C)CC(C)(C)C4)C3=O)CC2)c1C (stereo not given)	51.3	6.6	x	x	x	x	x	x
CCn1c(O)c(N=Nc2ccc3ccccc3n2)c2ccccc21	-85.6	-87.4	-124.6	-112.3	-102.0	x	x	x
Cc1ccc(C)c(N(CC(=O)NCCc2ccccc2)C(=O)CCC(=O)Nc2ccccn2)c1	15.6	-17.9	26.3	17.1	5.8	x	x	x
COc1ccc(-n2c(-c3ccccc3)c[n+]3c2CCC3)cc1	33.8	71.6*	32.6	48.3	17.5	79.9*	37.6*	23.3
CC(=O)n1c2ccccc2c2ccccc21	-16.7	7.8	1.9	9.8	11.1	x	x	x
COc1ccc(-n2c(-c3ccc(Br)cc3)c[n+]3c2SC(C)C3)cc1 (stereo not given)	52.5	75.8*	39.3	-0.9	26.9	84.8*	41.9*	-21.3
CCCC1C(=O)Nc2ccccc2N1C(=O)c1cccc(C)c1 (stereo not given)	13.4	71.4*	7.9	-13.2	6.8	15.5	17.4	-0.8
c1ccc(-c2csc3nnc(SCc4ccc5c(c4)OCO5)n23)cc1	23.8	52.1	-8.3	0.4	-7.6	10.0	5.8	4.8
Cc1[nH]c(C)c(S(=O)(=O)Nc2ccccc2Cl)c1C(=O)N1CCCC1	4.4	58.5*	14.7	-3.0	7.1	19.7	-1.1	5.5
CCCC(=O)Nc1cc(C)c(NC(=O)c2ccccn2)cn1	-25.2	59.5*	14.1	2.5	9.3	6.1	4.9	-50.8
